From PubChem BioAssay
Active and inactive are the calls of the source. Unless noted, how the calls were made is not given here.

Tests used:
[1] = tested on: XIP peptide (Xip251-270) binding; assay: small-molecule binders of XIP peptide, primary screen, biochemical, small-molecule microarray, fluorescence 635/667 nm, 0.1 µg/mL protein (AID 1182); settings: fluorescent protein binding, 635 nm, higher = more signal, called active from +8 up or from −8 down
XIP peptide (Xip251-270) = assay: small-molecule binders of XIP peptide, primary screen, biochemical, small-molecule microarray, fluorescence 635/667 nm, 0.5 µg/mL protein (AID 1183); settings: small-molecule microarray binding, fluorescence 635 nm; higher = more signal
[2] = Plasmodium falciparum growth inhibition, primary screen, strain 3D7, DAPI fluorescence, 100 nL (AID 1184);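 further: parasites grown inside human red blood cells in medium with human serum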; settings: P. falciparum 3D7 growth, 3 d, higher = more signal
[3] = target: Homeobox protein Hox-A13 (Mus musculus) (UniProt Q62424); assay: inhibitors of HoxA13-DNA binding, primary screen, biochemical, fluorescence polarization, labeled oligonucleotide (AID 1185); settings: 15 min, higher = more signal, called active from +8 up or from −8 down
Sequence of Homeobox protein Hox-A13 (Mus musculus) (Q62424 whole entry, looked up): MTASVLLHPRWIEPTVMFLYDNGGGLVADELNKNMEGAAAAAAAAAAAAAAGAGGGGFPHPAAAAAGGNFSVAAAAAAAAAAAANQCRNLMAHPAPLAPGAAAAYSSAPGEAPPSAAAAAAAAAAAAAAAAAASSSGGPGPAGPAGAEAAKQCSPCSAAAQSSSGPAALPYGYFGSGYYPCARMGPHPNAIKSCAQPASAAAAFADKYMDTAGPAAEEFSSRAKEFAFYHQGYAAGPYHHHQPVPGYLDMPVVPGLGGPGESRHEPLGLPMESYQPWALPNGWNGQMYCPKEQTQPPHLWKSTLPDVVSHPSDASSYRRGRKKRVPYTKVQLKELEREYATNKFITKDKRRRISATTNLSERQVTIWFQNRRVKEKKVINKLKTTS

[4] = inhibitors of hydroxyurea-induced Chk1 phosphorylation, primary screen, imaging, HeLa, phospho-Chk1 antibody, percent positive cells (AID 1186); settings: hydroxyurea-induced phospho-Chk1 immunofluorescence imaging, higher = more signal
[5] = inhibitors of hydroxyurea-induced Chk1 phosphorylation, primary screen, imaging, HeLa, phospho-Chk1 nuclear intensity (AID 1187); settings: hydroxyurea-induced phospho-Chk1 immunofluorescence imaging, higher = more signal

Row | SMILES | composite z-score [1] | composite z-score (XIP peptide (Xip251-270)) | z-score [2] | z-score [3] | z-score [4] | z-score [5]
1 | O=C1N(CCS(=O)(=O)c2ccccc2)Cc2ccccc2[C@@H]2OC(c3ccc(OCCCO)cc3)=N[C@]12CCS(=O)(=O)c1ccccc1 | 1.25 (inactive) | 0.86 | -2.1 | 0.71 (inactive) | 0.367 (inactive) | 0.793 (inactive)
2 | O=C1N[C@@H](Cc2ccccc2)C(=O)N2[C@@H]1C[C@@H](C(=O)O)[C@H]2c1ccc(O)cc1 | 0.24 (inactive) | 0.649 | -0.394 | -2.41 (inactive) | -0.0256 (inactive) | 0.0853 (inactive)
3 | COCCOC(=O)N1C(=O)[C@@]2(c3cc(C#CCNC(N)=O)ccc31)[C@H](c1ccc(OCCO)cc1)N1[C@H](c3ccccc3)[C@H](c3ccccc3)OC(=O)[C@H]1[C@@H]2C(N)=O | 0.236 (inactive) | 0.442 | 0.691 | -2.25 (inactive) | 0.139 (inactive) | 0.189 (inactive)
4 | COCCOC(=O)N1C(=O)[C@@]2(c3cc(C#CCCO)ccc31)[C@H](c1ccccc1OCCO)N1[C@H](c3ccccc3)[C@H](c3ccccc3)OC(=O)[C@H]1[C@@H]2C(=O)N1CCCCCCC1 | 0.783 (inactive) | 0.759 | -2.25 | 3.84 (inactive) | -0.304 (inactive) | -0.387 (inactive)
5 | O=C1O[C@H](c2ccccc2)[C@H](c2ccccc2)N2[C@H]1[C@@H](C(=O)N1CCCCCCC1)[C@]1(C(=O)Nc3ccc(C#CC4(O)CCCCCC4)cc31)[C@H]2c1ccccc1OCCO | 5.88 (inactive) | 0.943 | -1.88 | 4.4 (inactive) | -0.0468 (inactive) | 0.285 (inactive)
6 | CN(C)CCCNC(=O)[C@@H]1c2ccccc2C(=O)N(C2CCCCC2)[C@H]1c1ccc(CO)cc1 | 2.33 (inactive) | 0.834 | -1.99 | 1.8 (inactive) | 0.208 (inactive) | 0.393 (inactive)
7 | O=c1cccc(-c2ccc(F)cc2)o1 | -0.133 (inactive) | 0.472 | 1.07 | -0.287 (inactive) | 0.454 (inactive) | 0.606 (inactive)
8 | CC(C)C[C@@H]1NC(=O)CNC(=O)[C@@]23C(=O)N[C@@H](Cc4ccccc4)C2[C@H](C)[C@@]2(C)O[C@H]2C3/C=C/C/C=C\CNC1=O (stereo not given in full) | 0.408 (inactive) | 0.767 | 0.0276 | -6.42 (inactive) | -0.284 (inactive) | 0.0034 (inactive)
9 | COC(=O)C1=CC(CCCO)=CC(C)N(Cc2cccc(OC(F)(F)F)c2)C=C1C(=O)OC (stereo not given) | 0.0257 (inactive) | 0.526 | -1.12 | -7.74 (inactive) | -0.249 (inactive) | -0.655 (inactive)
10 | COCCOC(=O)N1C(=O)[C@@]2(c3cc(C#CCNC(N)=O)ccc31)[C@H](c1ccc(O)cc1)N1[C@H](c3ccccc3)[C@H](c3ccccc3)OC(=O)[C@H]1[C@@H]2C(=O)N1CCN(c2ncccn2)CC1 | 0.237 (inactive) | 0.796 | -1.71 | 0.0468 (inactive) | -0.11 (inactive) | -0.184 (inactive)
11 | COCCCNC(=O)[C@@]1(Sc2ccc(C)cc2)CC(=O)N(Cc2ccccc2Cl)[C@@H]1c1ccc(CO)cc1I | -0.517 (inactive) | 0.194 | 1.22 | -2.55 (inactive) | 0.234 (inactive) | 0.456 (inactive)
12 | CCOC(=O)C[C@H]1[C@H](OC(=O)c2ccccc2-c2ccccc2)[C@@H](NC(=O)c2ccc3ccccc3n2)c2cc(OCCCO)ccc2N1C(=O)c1ccccc1 | 0.428 (inactive) | 0.04 | -1.66 | -2.46 (inactive) | 0.342 (inactive) | 0.6 (inactive)
13 | CC(C)C(=C=CC[C@@H](O)c1cccc(OCCO)c1)C[C@@H](O)COCc1ccccc1 | -0.096 (inactive) | 0.294 | -1.18 | -4.48 (inactive) | -1.66 (inactive) | -0.631 (inactive)
14 | COCCOC(=O)N1C(=O)[C@@]2(c3cc(C#CC4=CCCCC4)ccc31)[C@H](c1ccc(O)cc1)N1[C@H](c3ccccc3)[C@H](c3ccccc3)OC(=O)[C@H]1[C@@H]2C(=O)NC[C@H](O)c1ccccc1 | 0.816 (inactive) | 0.75 | -1.69 | 1.07 (inactive) | -0.0889 (inactive) | 0.129 (inactive)
15 | CN1C(=O)C2C=CC(C(O)c3cc(C(F)(F)F)cc(C(F)(F)F)c3)N(NC(=O)OC(C)(C)C)C2C1=O (stereo not given) | 1.07 (inactive) | 0.623 | -1.32 | -5.04 (inactive) | 0.0279 (inactive) | 0.275 (inactive)
